Data from PubChem BioAssay (Tox21).
Records with an inconclusive call do not appear. Activity calls are given as the source filed them. Unless noted, the call rests on the fitted dose curve; in most records, active means well fitted curve in the direction sought with a large enough effect in the repeat runs; inconclusive means weak or mixed curves; inactive means no such curve, though single readings can be large; an effect the other way counts as inactive or inconclusive.

Assays:
[1] = qHTS assay to identify small molecule agonists of the RXR signaling pathway - cell viability counter screen (AID 1159529); further: nearly all actives have a fitted effect of over 50% in size; further: potency means the concentration at half of the fitted maximal effect
In short: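 HEK 293T RXRa-bla cells, 2% CS-FBS; 5 h settle; cpd 16 h 37 C, 5% CO2; CellTiter-Glo 30 min RT, luminescence. Tetraoctyl ammonium bromide as positive control.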

[2] = qHTS assay to identify small molecule antagonists of the retinoid acid receptor (RAR) signaling pathway - cell viability counter screen (AID 1159551); further: nearly all actives have a fitted effect of over 35% in size; further: potency means the concentration at half of the fitted maximal effect
In short: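 Following overnight attachment, C3RL4 reporter cells received DMSO-dissolved compounds and then retinol (1 uM final). Six hours later at 37 C, ATP content was measured by CellTiter-Glo luminescence.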

[3] = qHTS assay to identify small molecule agonists of the retinoic acid receptor (RAR) signaling pathway (AID 1159553); further: potency means the concentration at half of the fitted maximal effect
In short: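 Cell line C3RL4, RARE luciferase reporter. Treatment: compounds in DMSO, 6 hr, 37 C, 5% CO2, after overnight plating. Detection: luminescence, 30 min RT after reagent.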

[4] = qHTS assay to identify small molecule antagonists of the retinoic acid receptor (RAR) signaling pathway (AID 1159552; further: nearly all actives have a fitted effect of over 50% in size)
In short: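 Cells of the C3RL4 line were seeded, incubated overnight, then dosed with compounds in DMSO followed immediately by retinol (1 uM final). Six hours later luciferase detection reagent went in; signal was measured after 30 min at RT.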

[5] = qHTS assay to identify small molecule antagonists of the estrogen related receptor (ERR) signaling pathway - cell viability counter screen (AID 1224818);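 further: series mostly up to about 46 µM; viability measured after 17.5 h of compound exposure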
In short: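 Here, ERR cells are plated at 2,000 cells per well, allowed 6 h to attach, and treated with compounds in DMSO for 17.5 h at 37 C. CellTiter-Fluor is then added and fluorescence read after 30 min.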

[6] = qHTS assay to identify small molecule antagonists of the estrogen related receptor (ERR) signaling pathway (AID 1224819;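 further: luminescence from an ERR-driven luciferase reporter measured with One-Glo reagent; series mostly up to about 46 µM; nearly all actives have a fitted effect of over 50% in size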)
In short: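 LOPAC library screened for antagonism as reduced One-Glo luminescence in ERR reporter cells (2,000/well). Compounds were added after 6 h pre-incubation and left 18 h at 37C; reading followed a 30 min room-temperature reagent step.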

[7] = qHTS assay to identify small molecule agonists of the estrogen related receptor (ERR) signaling pathway (AID 1224820)
In short: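 Quantitative HTS of the LOPAC library used NTP ERR reporter cells treated 18 h at 37 C. Signal is luminescence after One-Glo addition and a 30 min room-temperature incubation.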

[8] = system: estrogen-related receptor alpha (ERRalpha) with PGC-1alpha coactivator, human; test: qHTS assay to identify small molecule antagonists of the estrogen related receptor signaling pathway with the pleiotropic PPARgamma coactivator (PGC) (AID 1224821; calls by dose curve;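 further: series mostly up to about 46 µM; lower luminescence signal means antagonism of PGC/ERR signalling; nearly all actives have a fitted effect of over 50% in size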)
In short: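 Quantitative HTS for antagonism: PGC/ERR cells received compounds after 6 h attachment and were incubated 18 h at 37 C, with luminescence (One-Glo) as the endpoint.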

[9] = qHTS assay to identify small molecule antagonists of the estrogen related receptor signaling pathway with the pleiotropic PPARgamma coactivator (PGC) cell viability counter screen (AID 1224822;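 further: series mostly up to about 46 µM; viability read after 17.5 h compound exposure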)
In short: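 qHTS format, DMSO compound stocks pin-transferred onto PGC/ERR cells 6 h after plating; 17.5 h exposure at 37 C, then CellTiter-Fluor fluorescence.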

[10] = qHTS assay to identify small molecule agonists of the estrogen related receptor signaling pathway with the pleiotropic PPARgamma coactivator (PGC) (AID 1224823)
In short: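 Cell-based luciferase assay in the NTP-supplied PGC/ERR line, 2,000 cells/well; 18 h compound exposure at 37 C, luminescence after One-Glo.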

Measured: Potency

NC(N)=NN=C(/C=C/c1ccc([N+](=O)[O-])o1)/C=C/c1ccc([N+](=O)[O-])o1
active: [1] 8.49 µM | [2] 13.3 µM | [3] 2.11 µM

CCCCCCOC(=O)CCC
inactive: [1] | [2] | [3]

Cc1cc(O)ccc1N
inactive: [4]
active: [1] 34.9 µM

O=C(NS(=O)(=O)/C=C/c1cccs1)c1ccc(F)cc1Br
inactive: [1] | [4] | [3]

CC(C)NCC(O)c1cc(O)cc(O)c1 (centres undefined)
inactive: [1] | [2] | [3] | [5] | [6] | [7] | [8] | [9] | [10]

CC(C)(Oc1ccc(Cl)cc1)C(=O)OCCCOC(=O)C(C)(C)Oc1ccc(Cl)cc1
inactive: [1] | [2] | [3]

COCCOCCOCCOCCOC
inactive: [1] | [2] | [3]

O=C(Cl)c1c(Cl)cccc1Cl
inactive: [1] | [2] | [4] | [3]

O=C(O)[C@@H]1[C@H]2C[C@H]3c4[nH]c5ccccc5c4CCN3C[C@@H]2CC[C@@H]1O
inactive: [1] | [2] | [3]

c1ccc(OCc2ccc(CCCN3CCOCC3)cc2)cc1
inactive: [1] | [2] | [4]
active: [3] 13.3 µM

O=CNc1ccccc1
inactive: [1] | [2] | [3]

CN1CCC(=C2c3ccccc3C=Cc3ccccc32)CC1
inactive: [1] | [2] | [3] | [5] | [6] | [7] | [8] | [10]

O=C(O)C1CCC(C(=O)O)CC1 (centres undefined)
inactive: [1] | [2] | [3]

C[Si](C)O[Si](C)(C)O[Si](C)(C)O[Si](C)C
inactive: [1] | [2] | [3]
